# Laboratory results published in PubChem BioAssay AID743279 (National Center for Advancing Translational Sciences (NCATS), 2014).
# Screen size: about 360,000 compounds; about 17,000 (4.7%) were called active. Roughly 5% stayed inconclusive and do not appear here. Shown is part of a subset that was picked to be rich in actives. Values without a mark were called inactive. No stated cut-off is given here; in the data, active means activity change below about -50%; inconclusive means mostly about -30% to -49%; inactive means weaker than that.
# Assay: qHTS for Inhibitors of Inflammasome Signaling: IL-1-beta AlphaLISA Primary Screen
# Conditions: THP-1 LPS/ATP IL-1B secretion, 16 h; at 57.5 µM, active compounds read low
# Summary of the method: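 THP-1 cells pretreated 1 hr with compounds (up to 57.5 uM final), then stimulated with LPS (250 ng/mL final) plus ATP (1.25 mM final); secreted IL-1B measured by AlphaLISA after 16 hr, decreased signal indicating inhibition.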
# On the % scale 0 is the no-effect control and ±100 the full control effect.
row,SMILES,activity change
1,Cc1ccc(-n2nc(C)c(/C=N/NC(=O)c3cccs3)c2Cl)cc1,-8.79%
2,CS(=O)(=O)N1CCN(c2ccc(C(=O)NC3C4CC5CC(C4)CC3C5)cc2[N+](=O)[O-])CC1 (centres undefined),5.99%
3,CC(=O)Oc1ccc(-c2nc3c(C)cccc3c(=O)o2)cc1,24.4%
4,CCc1noc(C)c1C(=O)OCC(=O)c1ccc(NC(=O)CC(C)C)cc1,1.82%
5,Cc1ccc(C(=O)N/C(=C/c2ccc(-c3cccc([N+](=O)[O-])c3)o2)C(=O)NCCCN(C)C)cc1,-105% (active)
6,Cc1cc(NC(=O)CSc2ncc(C(F)(F)F)cc2Cl)no1,-7.22%
7,CC(=O)C1=C(O)C(=O)N(c2ccc(S(N)(=O)=O)cc2)C1c1ccccc1F (centres undefined),7.68%
8,CC(=O)Nc1cc(-c2ccccc2F)cn2c(-c3cccc(C(F)(F)F)c3)cnc12,-13.7%
9,COc1cccc(N(C(=O)c2snc(C(N)=O)c2N)C(C(=O)NCC2CCCO2)c2c[nH]c3ccccc23)c1 (centres undefined),-66.5% (active)
10,COc1ccc(NC(=O)C2Cc3c(-c4ccc(Cl)cc4)ccnc3O2)cc1 (centres undefined),-7.31%
11,CC(=O)NC(CC(=O)Nc1nc(-c2ccccc2)c(C(C)=O)s1)c1ccccc1 (centres undefined),-10.6%
12,Cc1nc(N=C(N)N)nc2c(C)cccc12,-96% (active)
13,COc1ccc(CN2C(=O)C(CC(=O)NCCCCc3ccccc3)CC(C(=O)N3CCOCC3)=C2C)cc1 (centres undefined),-11%
14,CC(C)(C)n1nnnc1C(c1ccc2ncccc2c1)N1CCSCC1 (centres undefined),-23.4%
15,O=C(NN=Cc1ccc([N+](=O)[O-])cc1)C1CC1,-3.03%
16,O=C1c2ccccc2C(=O)c2c1cccc2N1CCN(CCO)CC1,-59.1% (active)
17,CO/N=C/c1ccc(N2CCN(C(=O)c3cccc(Cl)c3)CC2)c([N+](=O)[O-])c1,-16.9%
18,COc1cc([C@H](Cc2ccccc2)NC(C)=O)oc(=O)c1,22.9%
19,CCOc1ccc2nc(C(=O)N3CCCC(C)C3)sc2c1 (centres undefined),-10.2%
20,CN(CCO)C(=O)c1nc[nH]c1C(=O)N(C)Cc1ccccc1,26.2%
21,N=c1n(Cc2ccc(Cl)cc2)c2ccccc2n1CC(O)c1ccco1 (centres undefined),-59.8% (active)
22,CCOc1ccc(-n2c(SCC(=O)Nc3ccc(OC)cc3)nc3sc4c(c3c2=O)CCN(C)C4)cc1,-16%
23,COC(=O)[C@@]1(Cc2ccc(F)cc2)[C@H]2c3cc(C(=O)N4CCCC4)n(C[C@H](O)CO)c3C[C@H]2CN1C(=O)c1ccccc1,-0.432%
24,C#CCN(C[C@@H]1[C@@H](OC(=O)NC2CC2)[C@@H](OC(=O)NC2CC2)Cn2c(=O)ccc(=O)n21)S(=O)(=O)c1ccc(C)cc1,-84.6% (active)

row,SMILES,activity change
1,C=CCNC(=O)CCCC(=O)NCC=C,0%
2,COc1ccc(S(=O)(=O)N2CCN(CC(=O)N3CCNC3=O)CC2)cc1OC,-22%
3,COc1cc2cc(C(=O)N/N=C/c3cccc(OC)c3OC)[nH]c2cc1OC,-70% (active)
4,CCc1ccc(C2C(C#N)=C(N)Oc3n[nH]c(CC(=O)OC)c32)cc1 (centres undefined),-9.71%
5,Cc1nn(-c2ccccn2)c2c1C(c1ccncc1)C1=C(CC(C)(C)CC1=O)N2 (centres undefined),-7.64%
6,COc1cccc(CC2(CO)CCN(Cc3cnc(-c4cccc(C)c4)nc3)CC2)c1,-64.4% (active)
7,COCC(C)NC(=O)CSc1nc2nn(-c3ccccc3)c(=O)c-2c2n1CCCCC2 (centres undefined),-2.5%
8,Cc1ccc(S(=O)(=O)N(CC(=O)NN=C2CCN(C)CC2)c2ccc(F)cc2)cc1,31%
9,Cc1cccc(NC(=S)NC23CN4CN(CN(C4)C2)C3)c1,-14.8%
10,CCCCOc1ccc(CSC(=N)N)cc1[N+](=O)[O-],-102% (active)
11,Cc1ccc(-c2csc(NC(=O)Cn3[nH]c(=O)c4ccccc4c3=O)n2)cc1,10.3%
12,O=C1OC(OC(=O)c2ccccc2Br)C(N2CCOCC2)=C1Cl (centres undefined),-12.8%
13,COc1ccc(NC(=S)NCCN2CCC(C)CC2)cc1,-11.9%
14,CCCCCc1c(C)nc(N2CCN(Cc3ccc4c(c3)OCO4)CC2)[nH]c1=O,-0.641%
15,CC(C)CNS(=O)(=O)c1ccc(C(=O)Nc2ccc3c(c2)OCO3)cc1,-5.7%
16,c1ccc2c(C[n+]3csc4ccccc43)cccc2c1,-14.6%
17,COc1ccc(-c2cc(NC=O)c3ncc(-c4cc(OC)c(OC)c(OC)c4)n3c2)c(OC)c1,39.1%
18,COc1ccc(-c2csc(Cc3nc(O)cs3)n2)cc1,-95.7% (active)
19,CN(NC(=O)c1ccccc1F)c1nc(C(F)(F)F)nc2ccccc12,94.2%
20,O=C(Nc1ccncc1)c1c(F)cccc1F,-66.7% (active)
21,CC[C@H]1CN2CCc3cc(OC)c(OC)cc3[C@@H]2C[C@@H]1C[C@H]1NCCc2cc(OC)c(OC)cc21,-106% (active)
22,CC1=C(C(=O)N2CCOCC2)CC(CC(=O)NCCCN(C)C)C(=O)N1Cc1ccc(C(C)(C)C)cc1 (centres undefined),-21.9%
23,CCNC(=O)c1cc2c(c(-c3cccc(-c4cncnc4)c3)n1)[C@H](CCO)N(C(C)=O)C2,42.5%
24,N=C1C(c2nc3ccccc3[nH]2)=C(O)CN1NC(=O)c1c[nH]c2ccccc12,27.9%

row,SMILES,activity change
1,CCCCCNC(=O)C1c2ccccc2Oc2ccccc21,-3.75%
2,COc1ccc(/C=C2/C(=O)N(c3ccccc3)N=C2C)c(OC)c1,-9.74%
3,C#CCN(C[C@H]1[C@H](OC(=O)NC2CCCC2)[C@H](OC(=O)NC2CCCC2)C[C@H]2C(=O)N(c3ccccc3)C(=O)[C@@H]12)S(=O)(=O)c1ccc(C)cc1,-9.89%
4,COc1ccc(NC(=O)c2cccc(Cl)c2)c[n+]1[O-],-0.66%
5,O=C(CN1CCN(c2ccc(O)cc2)CC1)Nc1ccc(-c2ccccc2)cc1,12.4%
6,O=C(O)C(=Cc1ccccc1[N+](=O)[O-])c1ccccc1,12.6%
7,CC(=O)c1ccc(Nc2nc(C(N)c3ccccc3Cl)cs2)cc1 (centres undefined),49.4%
8,Cc1cccc(NC(=O)c2ccc(COc3ccccc3[N+](=O)[O-])o2)n1,6.94%
9,CCOC(=O)c1cc2c(n(-c3ccc(C)cc3)c1=O)CCCC2=O,-18.1%
10,Cc1ccccc1S(=O)(=O)NC(=O)C1(C)CCN1C(=O)C1(c2ccc(Cl)cc2)CC1 (centres undefined),22.8%
11,CN(C)CCCn1c(N)c(C#N)c2nc(C#N)c(C#N)nc21,-105% (active)
12,COC(=O)[C@H](Cc1ccccc1)NC(=O)Nc1ccc(S(N)(=O)=O)cc1,9.1%
13,O=C(NCCC1=CCCCC1)C1CCN(Cc2cnn(-c3ccccc3)c2-n2cccc2)CC1,-64.8% (active)
14,Cc1nc(-c2ccccc2)sc1C(=O)/C=C/N(C)C,-11.9%
15,COc1ccc(C2CC(=O)n3c(nc4ccccc43)S2)cc1OC (centres undefined),-17%
16,COc1cc(F)ccc1-c1cc(C(=O)NCC2CCCCC2)[nH]n1,-19.4%
17,COc1cccc(CNC(=O)c2n[nH]c3ccccc23)c1,-5.24%
18,O=C(OCc1nnc(-c2ccccc2)o1)c1cc(=O)[nH]c2ccccc12,-11.8%
19,O=C(NCCCN1CCOCC1)c1ccc([N+](=O)[O-])cc1[N+](=O)[O-],47.3%
20,O=C1CSC(=S)N1c1ccc(Cl)c(Cl)c1,7.49%
21,O=C(N=C1SC2CS(=O)(=O)CC2N1Cc1ccccc1)c1ccccc1 (centres undefined),-24.4%
22,CCCNC(=O)C1(C)CCCN(Cc2cccc(C(F)(F)F)c2)C1 (centres undefined),-10.2%
23,Cc1cc(Nc2ccc(N3CCOCC3)cc2)c2cccc(C)c2n1,-91.7% (active)
24,CN(CC(=O)Nc1ccc(Cl)cc1)C(=O)c1ccc(COc2ccccc2)cc1,5.98%

row,SMILES,activity change
1,O=C(NC(Cc1c[nH]c2ccccc12)C(=O)N/N=C/c1ccc(Br)cc1)c1cccs1 (centres undefined),-61.1% (active)
2,OCC1(Cc2ccccc2C(F)(F)F)CCN(Cc2ccncc2)CC1,21.9%
3,COCCNc1nc(NCc2ccc(NC(C)=O)cc2)c2sccc2n1,29.5%
4,O=C(CN1C(=O)NC2(CCCCC2)C1=O)NCCC1=CCCCC1,21.6%
5,CC(Sc1nc2c([nH]c3ccccc32)c(=O)n1C)c1ccccc1 (centres undefined),27.7%
6,COC(=O)[C@]12CCCCC=C1N(Cc1cccc3ccccc13)C(=O)[C@H](CC(=O)N1CCOCC1)C2,-7.21%
7,O=C(CN1C(=O)NC2(CCCCC2)C1=O)NCCc1c[nH]c2ccccc12,0%
8,COc1ccc(C(C[N+](=O)[O-])n2nc(C)cc2C)cc1 (centres undefined),-102% (active)
9,O=C(NCc1ccc(F)cc1)c1cc(C2CCCCN2C(=O)c2cccs2)on1 (centres undefined),-12.4%
10,COC(=O)c1sc(-c2ccc(C(C)(C)C)cc2)cc1NC(=O)/C=C/C(=O)O,-98.5% (active)
11,CCOc1c2ccc(C(=O)NCc3ccc4c(c3)OCO4)cc2nn1C,-4.17%
12,CC(C)S(=O)(=O)c1csc(NC(=O)Nc2ccc(Cl)cc2)c1Cl,-95.1% (active)
13,CCOC(=O)C1(CCOC)CCN(Cc2cc3ccccc3s2)CC1,-8.97%
14,COc1ccc(NC(=O)c2sc(=O)n(Cc3ccc(S(=O)(=O)N(C)C)cc3)c2C)cc1,6.5%
15,Cc1nc2ccccc2nc1N/N=C/c1ccc(O)cc1O,144%
16,COc1cccc2c(=O)n(CC(=O)N3CCCCCC3)ccc12,-3.57%
17,CN1CCN(CCNC(=O)Nc2ccccc2[N+](=O)[O-])CC1,-9.61%
18,Cc1ccc(COc2ccc(C(=O)NN)cc2)cc1,-17.7%
19,CC1CC(NC(=S)N(C)C)CC(C)(C)C1 (centres undefined),31.1%
20,Cc1ccc(C)n1NC(=O)c1ccc([N+](=O)[O-])cc1,-5.32%
21,CC12CCC(=O)N1C(C(=O)NCCN1C(=O)S/C(=C\c3ccccc3F)C1=O)CS2 (centres undefined),-53.4% (active)
22,CN(C)/C(=N\OC(=O)c1ccccc1)c1nonc1N,23.1%
